Sampled rows, rich in hits. Any-hit rate of the full collection: about 12%.
G9a inh – G9a (human) methyltransferase inhibition. G9a H3K9 monomethylation, AlphaScreen, 2 h. Potency, µM (doses to about 102 µM), for inactives: top-dose activity, negative = inhibition, usual class: inhibitors. hit rate 8.8% among 350,000; further: on the % scale 0 is the no-effect control and ±100 the full control effect; nearly all actives have a fitted effect of over 75% in size
Target sequence (Q96KQ7 913-1193 limits assumed): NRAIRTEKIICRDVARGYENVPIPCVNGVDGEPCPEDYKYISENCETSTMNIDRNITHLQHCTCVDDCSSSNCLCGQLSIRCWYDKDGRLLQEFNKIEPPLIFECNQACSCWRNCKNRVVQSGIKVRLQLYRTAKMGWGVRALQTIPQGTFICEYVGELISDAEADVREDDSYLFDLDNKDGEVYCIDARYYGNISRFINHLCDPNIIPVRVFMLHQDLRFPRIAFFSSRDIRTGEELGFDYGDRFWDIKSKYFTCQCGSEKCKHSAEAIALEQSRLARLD
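Methyltransferase reactions run at room temperature for 2 h (20 nM enzyme, 500 nM biotin-H3K9 peptide, 20 uM SAM) after a 15 min compound preincubation; product detected by AlphaScreen beads and anti-H3K9me1 antibody.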
Sfp inh – blocks B. subtilis Sfp PPTase activity. Q9F4F7. Biochemical Sfp PPTase activity, qHTS. Potency, µM, inactives show largest response in the series, negative = inhibition, usual class: inhibitors. hit rate 3.5% among 310,000;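 further: the enzyme is Sfp with the accession as filed and its product quenches rhodamine fluorescence; 0% = enzyme reaction without inhibitor and -100% = no enzyme wells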
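Fluorescence-quenching assay with 15 nM Sfp, 5 uM rhodamine-CoA and 12.5 uM BHQ-2-labelled ybbR peptide in pH 7.6 Hepes/MgCl2 buffer. Enzyme was pre-incubated with compound for 15 min at room temperature. Rate was taken from the 30-min fluorescence change (525/598 nm).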
BAZ2B inh – blocks human BAZ2B. AlphaScreen BAZ2B-H3K14Ac peptide displacement. AID 504333. hit rate 4.4% among 360,000. Potency, µM (top dose mostly 114 µM), inactives show at the highest dose activity change, negative = inhibition, usual class: inhibitors; further: on the % scale 0 is the no-effect control and ±100 the full control effect; nearly all actives have a fitted effect of over 60% in size
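BAZ2B 50 nM plus b-H3(5-23)K14Ac 50 nM, PBS pH 7.4/0.01% Tween-20, 30 min RT; compound added (max 110 uM), 30 min RT; streptavidin donor/Ni-chelate acceptor beads 10 ug/mL final, 20 min dark; AlphaScreen read.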
JMJD2A Tudor – blocks the human JMJD2A Tudor domain; Potency, µM (top dose mostly 114 µM), for the others: top-dose activity change, negative = inhibition, most hits filed as inhibitors; hit rate 4.4% among 390,000; AID 504339; AlphaScreen JMJD2A-Tudor / H3K4me3 peptide binding; further: on the % scale 0 is the no-effect control and ±100 the full control effect; nearly all actives have a fitted effect of over 50% in size
HP1b chromo inh – blocks HP1-beta chromodomain binding to methylated histone tails; P83916; AlphaScreen HP1-beta / biotin-H3K9me3 peptide binding; Potency, µM (doses to about 114 µM), for inactives: top-dose activity change, negative = inhibition, usual class: inhibitors; hit rate 0.56% among 390,000; further: nearly all actives have a fitted effect of over 70% in size
Target sequence (P83916 whole entry, looked up): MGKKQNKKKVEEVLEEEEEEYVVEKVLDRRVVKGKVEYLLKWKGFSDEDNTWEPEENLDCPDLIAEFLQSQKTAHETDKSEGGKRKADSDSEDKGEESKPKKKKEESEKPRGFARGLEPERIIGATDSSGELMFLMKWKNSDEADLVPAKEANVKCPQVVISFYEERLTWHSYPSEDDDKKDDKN
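HP1-beta protein (50 nM final) preincubated 30 min at room temperature with biotinylated H3(1-18)K9me3 peptide (50 nM) in PBS pH 7.4, 0.01% Tween-20, then compound added for 30 min. AlphaScreen streptavidin donor/nickel chelate acceptor beads (10 ug/mL final), 30 min dark, luminescence read.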
L3MBTL1 block – L3MBTL1 (human) inhibition; hit rate 0.66% among 230,000; AlphaScreen L3MBTL1–H3K9me1 peptide binding; Q9Y468; AID 485360; Potency, µM (highest dose often 57.1 µM), for the others: at the top dose activity, negative = inhibition, usual class: inhibitors; further: on the % scale 0 is the no-effect control and ±100 the full control effect; nearly all actives have a fitted effect of over 60% in size
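AlphaScreen proximity signal between nickel-chelate acceptor and streptavidin donor beads (final 10 ug/mL) reports binding of 50 nM L3MBTL1 to 75 nM biotin-H3 K9me1 peptide; complex incubated with compounds 30 min at room temperature; cefsulodin titration as control.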
Active calls of the source: *; u = inconclusive; x = no result shown; [ ] = remark or other dose. The call rests on the fitted dose curve; in most records, active means well fitted curve in the direction sought with a large enough effect; inconclusive means small, poorly fitted or top-dose-only effect, or another doubt; inactive means no such curve, though single readings can be large; an effect the other way counts as inactive or inconclusive. Potency means the concentration at half of the fitted maximal effect.

SMILES	G9a inh	Sfp inh	BAZ2B inh	JMJD2A Tudor	HP1b chromo inh	L3MBTL1 block
CC(C)CNS(=O)(=O)c1cc(C(=O)O)c(Cl)cc1Cl	u	u	-36.4%	0.7%[11.4 µM]	19.5%	6.2%
O=c1[nH]c2ccc(NC(=S)Nc3ccccc3Cl)cc2[nH]1	14.1µM*	50.1µM*	-3.9%	-5.6%	0.8%	x
O=c1cnnc(N/N=C/c2ccccn2)[nH]1	32.2%	8.4%	8.91µM*	3.16µM*	20.5%	x
O=C(N/N=C/c1cc(Br)c(O)c(Br)c1)c1cc2c(ccc3ccccc32)o1	u	u	39.8µM*	79.4µM*	u	x
NS(=O)(=O)c1ccc(NC(=O)CN2CCN(S(=O)(=O)c3cccs3)CC2)cc1	50.1µM*	x	-7.6%	-27.0%	5.2%	-24.0%
COc1ccc(NC(=O)O/N=C/c2ccccc2)cc1	-0.1%	0.4%	-13.0%	-22.9%	-6.8%	-4.0%
NC(=O)COC(=O)c1ccc(Cl)c(S(=O)(=O)N2CCCCCC2)c1	u	4.7%	x	-9.7%	9.1%	x
O=C(Nc1nccs1)c1nc[nH]c1C(=O)N1CCN(c2ccccc2)CC1	x	x	x	31.6µM*	73.7%	u
COc1ccc(-c2nc(SCC(=O)NC3CCCC3)c(-c3ccc(OC)cc3)[nH]2)cc1	50.1µM*	9.9%	u	u	-15.6%	-5.9%
CCCn1c(CCC(=O)Nc2cc(Cl)c(OC)cc2OC)nc2cccnc21	-2.2%[59 µM]	x	-13.0%	-12.9%	39.3%	x
CC(C)(C)c1ccc(C(=O)Nc2nnc(C3=COCCO3)o2)cc1	-1.0%	4.4%	u	-12.5%	17.2%	x
CCN1/C(=C2/SC(=S)NC2=O)Sc2ccccc21	8.91µM*	-28.9%	-13.3%	-24.0%	53.2%	0.6%
Cn1c(-c2cc(Br)ccc2O)n[nH]c1=S	0.501µM*	11.1%	-33.1%	4.47µM*	u	8.7%[11.4 µM]
Cn1c(=O)nc2n(Cc3ccccc3)c3ccccc3cc-2c1=O	8.91µM*	-27.1%	2.1%	-10.5%	13.8%	-9.5%
O=C(O)c1nccnc1C(=O)N1CCN(c2ccccc2)CC1	u	-16.9%	56.2µM*	u	24.1%	-10.1%
O=C(Cn1cnc2cc([N+](=O)[O-])ccc2c1=O)Nc1ccc2c(c1)OCO2	39.8µM*	5.3%	u	-16.7%	22.4%	-8.7%
CN1CCN(C(=O)c2sc(=S)n(-c3ccccc3)c2N)CC1	u	-94.3%	-6.8%	100µM*	u	3.5%
COc1ccccc1N1CCN(C(=O)CCn2cnc3onc(-c4ccc(F)cc4)c3c2=O)CC1	-28.8%[59 µM]	x	-1.0%[57.1 µM]	-35.6%	-13.8%	x
CCOC(=O)c1ccc(NC(=O)CC(C)n2nc(C)cc2C)cc1 (configuration not stated)	4.8%[59 µM]	x	-14.1%	-20.0%	60.3%	x
O=C(NCc1ccccc1)NC(=O)c1ccc(Cl)cc1	x	x	x	3.8%	34.4%	x
NC1=C(c2ccc([N+](=O)[O-])cc2)C(=O)CO1	-9.1%[59 µM]	-6.6%	6.3%	4.0%	33.1%	-0.3%
O=C1c2cccnc2C(=O)N1CO	-33.1%	9.1%	u	-22.9%	5.2%	-1.6%
COc1ccc(CNC(=O)Cn2c(=O)c3cccn3c3cccnc32)cc1	1.7%[59 µM]	x	u	-1.1%	47.3%	x
COC(=O)C1=C[C@@H](C(=O)OC)[C@@H]2C3=C(C(=O)[C@]2(C)NC(=O)c2ccccc2)[C@H](C)[C@@H]2C(=O)NC(=O)[C@@H]2[C@@H]3C1	x	5.9%	x	-15.2%	6.0%	x
Cc1ccc(NC(=O)C(Cc2ccccc2)NS(=O)(=O)c2ccc3c(c2)CCC(=O)N3)cc1 (configuration not stated)	-37.4%[59 µM]	x	-2.8%	-6.1%	17.3%	x
SMILES	G9a inh	Sfp inh	BAZ2B inh	JMJD2A Tudor	HP1b chromo inh	L3MBTL1 block
CSc1nsc(SC)c1NC(=O)OCc1ccccc1	39.8µM*	-1.3%	-0.4%	-6.6%	32.5%	-10.8%
Cc1cc(C(=O)NCCCn2ccnc2)sc1-c1ccccc1	u	-3.6%	50.1µM*	u	-4.0%	-19.4%
COc1ccc(/C(O)=C2\C(=O)C(=O)N(CCN(C)C)C2c2cccc(OC)c2OC)cc1 (configuration not stated)	11.2µM*	18.2%	-28.1%	-17.1%	12.2%	-1.4%
COC(=O)c1[nH]c(C)c(/C(O)=C2\C(=O)C(=O)N(CCN3CCOCC3)C2c2ccc(C)o2)c1C (configuration not stated)	44.7µM*	4.6%	-18.9%	u	9.4%	1.4%
COc1ccccc1-c1nc(S(=O)(=O)c2ccccc2)c(N2CCC(C)CC2)o1	u	x	-23.0%	-19.2%	5.5%	x
CS(=O)(=O)c1ccc2c(c1)sc1nc(=O)c(/C=C3/C=CC(=O)C(O)=C3)c(N)n12	5.01µM*	31.6µM*	14.1µM*	7.08µM*	15.8µM*	u
Cc1cccn2c(=O)c3cc(C(N)=S)c(=N)n(CCCN4CCOCC4)c3nc12	44.7µM*	-26.8%	-32.8%	-31.2%	25.8%	x
COc1ccc(Cn2nnnc2C(c2cc3ccc(OC)cc3[nH]c2=O)N2CCC(C)CC2)cc1 (configuration not stated)	u	39.8µM*	-31.3%	-15.1%	6.7%	x
COc1ccc(/C=N\NC(=O)c2sccc2C)cc1Cn1nc(C)cc1C	30.4%	0.5%	-26.7%	-22.7%	19.5%	x
O=C(CNC(=O)c1ccccc1)OC(Cc1ccccc1)C(=O)Nc1cc(C(F)(F)F)ccc1Cl (configuration not stated)	x	x	x	-4.8%	x	x
Cc1ccc(Nc2cc(C)nc3nncn23)c(C)c1	3.6%[59 µM]	x	7.4%	-8.5%	30.3%	x
O=C(Nc1ccc(N2CCN(c3ccc(F)cc3)CC2)c(C(=O)O)c1)c1cccs1	5.5%[59 µM]	x	5.3%	-14.3%	47.5%	x
CN(C)/C=C1\C(=O)Nc2ccccc21	u	9.7%	6.9%	-8.3%	27.6%	x
O=C(/C=C/c1ccc(Cl)cc1Cl)c1ccc[nH]1	-37.9%	7.4%	-30.8%	-33.2%	5.8%	u
Cc1nn(C(C)C(=O)NNC(=S)Nc2ccc(F)cc2)c(C)c1[N+](=O)[O-] (configuration not stated)	44.7µM*	17.7%	-0.3%	-16.5%	16.6%	x
O=C(CSc1nnc(COc2ccccc2)o1)Nc1nccs1	12.7%	11.4%	79.4µM*	-33.8%	64.2%	u
Cc1nc2cc(NS(=O)(=O)c3cccc4cccnc34)ccc2s1	x	6.6%	7.4%	-10.3%	35.3%	-3.3%
O=C(CSc1nnc(-c2ccccc2Cl)o1)N1CCCCC1	u	7.3%	-6.3%	-10.6%	55.0%	5.0%

High-throughput results (PubChem)
